We go through twelve molecules from the supplement of paper PMC12669032.

A number with no mark means an inactive call.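 Rule for the calls: active = AUC reduced over 20% with Padj below 0.05 in at least 2 of 3 replicates; inactive = otherwise.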

Holding throughout (test): growth AUC relative to DMSO control (median of replicates) (fraction); higher = more growth (less inhibition), active = hit call of the paper
Holding throughout (conditions): 20 µM; 24 h

The subject of one test is Coprococcus comes. In a few lines: (§1)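 Area under the growth curve was normalised to the plate median of solvent-only wells, or to row and column medians on the industrial chemical plate. Growth curves came from anaerobic gut bacterial monocultures in mGAM at 37 °C, seeded at OD600 0.05 with 20 µM compound (1% DMSO), and read at OD600 hourly for 24 h with the minimum OD set to 0. The value is the median of three biological replicates grown on separate days.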

The test system of another test is Escherichia coli ED1a. In a few lines: as §1
For the next test, the system named is Escherichia coli IAI1. Put shortly:
as §1

The next test has as its system Eubacterium rectale. Put shortly: as §1
The test system of test [1] is Fusobacterium nucleatum subsp. animalis. In a few lines: as §1
The subject of a further test is Lactobacillus gasseri. Put shortly: as §1
In the next test the test system is Lactobacillus paracasei. Put shortly: as §1
The next test concerns Odoribacter splanchnicus. In a few lines: as §1
Test [2] deals with Parabacteroides distasonis. Put shortly:
as §1

Another test deals with Parabacteroides merdae. Put shortly:
as §1

The test system of a further test is Roseburia intestinalis. Put shortly: as §1
For the next test, the system named is Streptococcus salivarius. In a few lines:
as §1

Consider `CCOP(=S)(OCC)Oc1cc(C)nc(C(C)C)n1`, for which the “growth AUC” value with Coprococcus comes is 0.982; in the test with Escherichia coli ED1a, 1; with Escherichia coli IAI1 it was 0.992; in the test on Eubacterium rectale, 1.12; in [1], 1.03; in the test with Lactobacillus gasseri, 1.02. Besides, the “growth AUC” value in the test on Lactobacillus paracasei is 1.03; with Odoribacter splanchnicus it was 0.999; in [2] it was 0.924; with Parabacteroides merdae, 1; with Roseburia intestinalis, 0.984; in the test with Streptococcus salivarius, 1.03.

As to `CC1(C)[C@H](C=C(Cl)Cl)[C@H]1C(=O)OCc1c(F)c(F)cc(F)c1F`, the “growth AUC” value was 1 in the test on Coprococcus comes; 1.01 in the test on Escherichia coli ED1a; 1.03 in the test on Escherichia coli IAI1; 0.957 in the test on Eubacterium rectale; 1.04 in test [1]; 1.02 with Lactobacillus gasseri. For the same molecule, the “growth AUC” value in the test on Lactobacillus paracasei was 0.947; in the test with Odoribacter splanchnicus it was 1.02; in test [2], 0.999; in the test with Parabacteroides merdae, 0.989; in the test on Roseburia intestinalis it was 0.946; in the test with Streptococcus salivarius it was 1.02.

Take `Oc1ccc(C(c2ccc(O)cc2)(C(F)(F)F)C(F)(F)F)cc1`: the “growth AUC” value in the test with Coprococcus comes was 1.06; with Escherichia coli ED1a it was 0.969; in the test on Escherichia coli IAI1, 1; in the test with Eubacterium rectale, 0.792 (active); in [1], 0.595 (active); with Lactobacillus gasseri, 0.577. Moreover, the “growth AUC” value in the test on Lactobacillus paracasei was 0.727; in the test on Odoribacter splanchnicus, 0.0871 (active); in [2] it was 0.0433 (active); in the test on Parabacteroides merdae, 0.515 (active); in the test with Roseburia intestinalis, 0.661 (active); in the test with Streptococcus salivarius it was 0.85.

On to `COc1c(Cl)ccc(Cl)c1Cl`, for which the “growth AUC” value in the test with Coprococcus comes was 0.973; in the test with Escherichia coli ED1a, 0.967; in the test on Escherichia coli IAI1, 0.99; in the test with Eubacterium rectale it was 1.01; in test [1] it was 1.04; with Lactobacillus gasseri, 0.879. The “growth AUC” value with Lactobacillus paracasei is 0.937; in the test on Odoribacter splanchnicus, 1; in test [2], 0.985; in the test on Parabacteroides merdae, 0.981; in the test on Roseburia intestinalis, 1.01; in the test with Streptococcus salivarius it was 0.952.

`O=C(Nc1ccccc1)c1ccccc1I`: the “growth AUC” value in the test with Coprococcus comes is 1.05; with Escherichia coli ED1a it was 1.04; in the test on Escherichia coli IAI1 it was 1; with Eubacterium rectale it was 0.97; in [1] it was 1.04; in the test with Lactobacillus gasseri, 1.09. The “growth AUC” value is 0.96 in the test on Lactobacillus paracasei; 0.989 with Odoribacter splanchnicus; 0.991 in test [2]; 1.01 with Parabacteroides merdae; 1 in the test with Roseburia intestinalis; 1.03 in the test with Streptococcus salivarius.

`CCOP(=S)(OCC)Oc1cnc2ccccc2n1`: the “growth AUC” value in the test on Coprococcus comes is 0.989; in the test with Escherichia coli ED1a it was 0.977; in the test with Escherichia coli IAI1, 0.977; in the test with Eubacterium rectale, 0.91; in test [1], 0.995; in the test on Lactobacillus gasseri, 0.966. Further, the “growth AUC” value in the test with Lactobacillus paracasei was 1.01; with Odoribacter splanchnicus, 1.01; in test [2], 0.589 (active); in the test with Parabacteroides merdae it was 0.947; in the test on Roseburia intestinalis, 0.99; with Streptococcus salivarius, 0.954.

`CCOP(=S)(NC(C)CC)Oc1cc(C)ccc1[N+](=O)[O-]` (centres undefined): the “growth AUC” value was 0.967 in the test with Coprococcus comes; 0.97 in the test with Escherichia coli ED1a; 0.964 in the test with Escherichia coli IAI1; 0.919 in the test on Eubacterium rectale; 0.865 in test [1]; 0.974 in the test with Lactobacillus gasseri. Further, the “growth AUC” value was 0.984 with Lactobacillus paracasei; 0.904 with Odoribacter splanchnicus; 0.733 (active) in test [2]; 0.967 in the test with Parabacteroides merdae; 1.01 in the test with Roseburia intestinalis; 0.976 in the test with Streptococcus salivarius.

In the case of `COC(C)(C)CCCC(C)C/C=C/C(C)=C/C(=O)OC(C)C` (centres undefined), the “growth AUC” value with Coprococcus comes was 1.01; in the test with Escherichia coli ED1a it was 1.01; in the test with Escherichia coli IAI1, 1; in the test on Eubacterium rectale, 0.831; in test [1] it was 1; in the test with Lactobacillus gasseri, 1.04. Besides, the “growth AUC” value in the test with Lactobacillus paracasei is 1.04; with Odoribacter splanchnicus, 0.999; in [2], 1; with Parabacteroides merdae it was 1; in the test with Roseburia intestinalis it was 1.01; in the test on Streptococcus salivarius, 1.01.

As to `COP(=O)(NC(C)=O)SC` (centres undefined), the “growth AUC” value with Coprococcus comes was 0.979; in the test with Escherichia coli ED1a, 1.01; with Escherichia coli IAI1, 0.993; with Eubacterium rectale it was 0.921; in [1], 0.99; with Lactobacillus gasseri, 1.1. The “growth AUC” value is 1.02 with Lactobacillus paracasei; 0.999 in the test on Odoribacter splanchnicus; 1.06 in test [2]; 1.01 in the test on Parabacteroides merdae; 1.01 in the test with Roseburia intestinalis; 1.01 in the test on Streptococcus salivarius.

Consider `CNC(=O)O/N=C/C(C)(C)S(C)=O` (centres undefined), for which the “growth AUC” value in the test on Coprococcus comes was 0.987; in the test on Escherichia coli ED1a it was 0.993; with Escherichia coli IAI1, 1; in the test with Eubacterium rectale, 1.08; in test [1], 0.996; with Lactobacillus gasseri it was 1.01. For the same molecule, the “growth AUC” value was 1.01 in the test with Lactobacillus paracasei; 0.955 in the test on Odoribacter splanchnicus; 1.02 in test [2]; 1 in the test on Parabacteroides merdae; 0.994 in the test on Roseburia intestinalis; 1.01 with Streptococcus salivarius.

For `COP(=S)(OC)SC(CC(=O)O)C(=O)O` (centres undefined), the “growth AUC” value with Coprococcus comes was 1.01; with Escherichia coli ED1a it was 1.02; in the test on Escherichia coli IAI1, 0.974; in the test on Eubacterium rectale it was 0.884; in test [1] it was 1.01; with Lactobacillus gasseri, 1.03. The “growth AUC” value in the test on Lactobacillus paracasei is 0.972; with Odoribacter splanchnicus, 1.14; in test [2] it was 0.956; in the test with Parabacteroides merdae it was 0.976; in the test on Roseburia intestinalis, 1.02; in the test on Streptococcus salivarius it was 1.03.

Regarding `CCSC(=O)N1CCCCCC1`, the “growth AUC” value with Coprococcus comes was 1.02; in the test with Escherichia coli ED1a it was 0.991; in the test on Escherichia coli IAI1, 0.993; in the test with Eubacterium rectale it was 0.977; in [1], 1.06; in the test with Lactobacillus gasseri, 1.06. Besides, the “growth AUC” value in the test on Lactobacillus paracasei was 0.954; with Odoribacter splanchnicus, 0.947; in test [2], 0.997; with Parabacteroides merdae, 1; with Roseburia intestinalis, 1; with Streptococcus salivarius, 1.01.
